# High-throughput results: PubChem BioAssay, National Center for Advancing Translational Sciences (NCATS)
# AmpC inh detg – blocks E. coli AmpC beta-lactamase in detergent assay | AmpC hydrolysis of nitrocefin, absorbance 480 nm, 0.01% Triton | P00811 | Potency, µM (doses to about 114 µM), without a hit: top-dose activity change, negative = inhibition, actives largely listed as inhibitors | AID 485294 | 0.041% of 370,000 active;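 further: 0% = no-compound wells and -100% = no-enzyme wells; nearly all actives have a fitted effect of over 25% in size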
# Target sequence (P00811 whole entry, looked up): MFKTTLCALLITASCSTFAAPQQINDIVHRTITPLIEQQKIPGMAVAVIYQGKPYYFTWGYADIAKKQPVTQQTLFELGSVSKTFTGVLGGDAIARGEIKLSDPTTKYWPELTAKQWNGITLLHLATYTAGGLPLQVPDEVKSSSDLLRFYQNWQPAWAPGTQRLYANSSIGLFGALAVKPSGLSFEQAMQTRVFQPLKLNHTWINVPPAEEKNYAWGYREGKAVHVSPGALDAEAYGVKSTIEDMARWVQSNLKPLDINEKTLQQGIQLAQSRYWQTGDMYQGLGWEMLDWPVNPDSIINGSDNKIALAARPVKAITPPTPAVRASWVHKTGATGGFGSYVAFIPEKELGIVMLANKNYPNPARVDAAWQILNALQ
#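 20 mM phosphate pH 7.0 + 0.01% (detergent screen) or 0.0001% Triton X-100; 5.3 nM AmpC reagent; cpd preinc 15 min RT; nitrocefin (800 uM stock) to start; A480 q20 s × 4 min; Activity was normalised to no-enzyme and no-compound control wells.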
# SARS PLP yeast – SARS-CoV PLP inhibition in yeast | S. cerevisiae expressing SARS-CoV PLpro, growth rescue | Potency, µM (series often up to 32.9 µM), for inactives: top-dose activity, positive = growth rescue, hits mostly activators | 0.19% of 330,000 active; calls by dose curve; further: 0% is about no effect; nearly all actives have a fitted effect of over 55% in size
# Vaccinia mCherry – inhibitors of vaccinia virus infection (mCherry reporter signal); Potency, µM (doses to about 36.5 µM), inactives show at the highest dose activity change, negative = inhibition, most hits filed as inhibitors; AID 720579; Vaccinia virus mCherry reporter infection, fluorescence; 0.63% of 310,000 active; calls by dose curve; tested in A549 cells; further: on the % scale 0 is the no-effect control and ±100 the full control effect; nearly all actives have a fitted effect of over 35% in size
# AMA1-RON2 inh – AMA1-RON2 (P. falciparum) interaction inhibition; AlphaScreen AMA1-biotinylated RON2 peptide binding; Potency, µM (top dose mostly 58.2 µM), for the others: top-dose activity change, negative = inhibition, hits mostly inhibitors; 0.2% of 360,000 active;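 further: 0% = vehicle wells and -100% = peptide control; nearly all actives have a fitted effect of over 45% in size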
#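 AMA1 (3D7) with his tag at 25 nM final met compounds first, then biotinylated RON2 peptide at 25 nM; detection used donor plus acceptor beads, 10 µg/mL apiece, read by AlphaScreen after 30 min at room temperature.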
# Vaccinia Venus – vaccinia inhibition (Venus reporter); Vaccinia virus Venus reporter expression, fluorescence; 0.46% of 330,000 active; Potency, µM (doses to about 36.5 µM), without a hit: at the highest dose activity change, negative = inhibition, most hits filed as inhibitors; calls by dose curve; tested in A549 cells; further: on the % scale 0 is the no-effect control and ±100 the full control effect; nearly all actives have a fitted effect of over 30% in size
# AmpC no deterg – AmpC beta-lactamase inhibition without detergent; P00811; AmpC nitrocefin hydrolysis, absorbance 480 nm, 0.0001% Triton; Potency, µM (highest dose often 57.1 µM), for the others: at the top dose activity change, negative = inhibition, most hits filed as inhibitors; 0.52% of 330,000 active; AID 485341;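 further: plate controls were no compound for no effect and no enzyme for full effect; nearly all actives have a fitted effect of over 20% in size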
#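 AmpC (5.3 nM in the dispensed reagent) in 20 mM phosphate pH 7.0 with 0.01% (detergent screen) or 0.0001% Triton X-100 was preincubated with compounds for 15 min at room temperature. Nitrocefin was then added from an 800 uM solution, and hydrolysis was followed at 480 nm.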
# Starred values were filed as active, the others as inactive; i = inactive; ? = inconclusive; nt = no result shown; ! = a repeat was not active; [ ] = another dose, or the depositor's remark. Most compounds without a hit are left out; they make up all but 1.3% or so of the library. Unless noted, the call rests on the fitted dose curve; in most records, active means well fitted curve in the direction sought with a large enough effect; inconclusive means small, poorly fitted or top-dose-only effect, or another doubt; inactive means no such curve, though single readings can be large; an effect the other way counts as inactive or inconclusive. Potency means the concentration at half of the fitted maximal effect.
SMILES,AmpC inh detg,SARS PLP yeast,Vaccinia mCherry,AMA1-RON2 inh,Vaccinia Venus,AmpC no deterg
Cc1ccc(-c2csc(C(O)c3cccc(Cl)c3)n2)cc1C (stereo not given),nt,nt,-5%,5%,2%,nt
COc1ccccc1CNc1ncnc2nc[nH]c12,-10%,7%,3.5µM*!,1%,?,-17%
CC1(C)Cc2ccccc2C2=NNC(=O)C2=N1,-2%,-2%,?,20%,28µM*,-13%
Cc1cnc(C(=O)OCc2cc(=O)n3c(C)cccc3n2)cn1,nt,-5%,i,-8%,7%,-10%
COc1ccc2sc(-c3ccc(S(C)(=O)=O)cc3)c(C#CCO)c2c1,nt,6%,10µM*,8%,?,183%
CCOc1cc(/C=C2\SC(=O)N(c3ccc(O)cc3)C2=O)ccc1O,-5%,0%,nt,3%,nt,10µM*
COc1ccc2nc(C)cc(N/N=C/c3ccccc3)c2c1,-6%,-2%,14µM*,4%,?,-3%
Cc1cnc(-n2ncc(C(=O)N(C)C3CCOC3)c2-c2cccs2)nc1-c1ccc(F)cc1 (stereo not given),nt,nt,-13%,nt,-7%,nt
COc1ccccc1CNc1ccc(N2CCCCC2)cc1,?,-15%,-18%,?,-8%,-29%
COc1cc(=O)n2c(c1C(=O)NCc1nonc1C)CCN(C(=O)c1cccc(C)c1C)CC2,nt,nt,i,nt,0%,nt
Cc1ccc(/C=C2/NC(=O)N(Cc3ccc(Br)cc3)C2=O)o1,-6%,-53%,i,56%,13%,2.5µM*
CC(=NCC1CCCO1)c1c(O)n(Cc2ccccc2)c(=O)[nH]c1=O (stereo not given),7%,3%,i,-9%,-11%,2.2µM*
Cc1[nH]c2ccc(-c3n[nH]c(=S)n3Cc3ccccc3)cc2c1C,-1%,2%,i,28%,-15%,11µM*
CCOC(=O)c1c(NC(=O)c2c(N)n(CCCOC)c3nc4ccccc4nc23)sc2c1CCCC2,0%,-8%,-14%,-2%,-19%,-20%
COc1ccc(N2CCN(C(=O)C3CCCN(S(=O)(=O)c4c(C)noc4C)C3)CC2)cc1 (stereo not given),5%,1%,?,-25%,-17%,138%
CCOc1cc(/C=N/Nc2nnc(C)n2N)ccc1OC(C)=O,-7%,-7%,28µM*,33%,?,-6%
COc1cccc(C(=O)NCCS(=O)(=O)NCc2ccc3c(c2)OCO3)c1,?,-3%,-5%,2%,-11%,35µM*
COc1ccc(NS(=O)(=O)c2ccc3nc(COc4ccc5ccccc5c4)[nH]c3c2)cc1,-6%,25%,?,10%,28µM*,-25%
O=C(c1cccc(F)c1F)N1CCOc2ccc(CN3CCN(Cc4ccccn4)CC3)cc2C1,nt,nt,-15%,nt,-11%,nt
CCOc1ccc(CN(C)Cc2cc(=O)oc3cc(C)c(Cl)cc23)cc1,-2%,3%,i,5%,-4%,-28%
CC(=O)OC(C)(C)/C=C/C(=O)[C@](C)(O)C1[C@H](O)C[C@@]2(C)C3CC=C4C(C=C(O[C@@H]5O[C@H](CO)[C@@H](O)[C@H](O)[C@H]5O)C(=O)C4(C)C)[C@]3(C)C(=O)C[C@]12C (stereo not given in full),nt,5%,-12%,5%,22µM*,155%
CCOC(=O)c1nnn(-c2nonc2-n2cccc2)c1C,-14%,3%,nt,5%,-5%,-12%
Cc1cc(C)c2c(c1)/C(=N/Nc1ccc(S(N)(=O)=O)cc1[N+](=O)[O-])CCC2,-4%,-1%,nt,0%,nt,-26%
COc1ccccc1CN1CCC2(CC1)c1ccccc1[C@@H](NC(=O)c1ccco1)[C@@H]2OC,nt,nt,i,nt,-29%,nt
COCC(=O)N1C[C@H]2CON(C)[C@H]2C[C@H]1c1ccc(N2CCCCC2)cc1,nt,nt,11%,3%,-2%,nt
SMILES,AmpC inh detg,SARS PLP yeast,Vaccinia mCherry,AMA1-RON2 inh,Vaccinia Venus,AmpC no deterg
Cc1c(Cl)cccc1NC(=S)NNS(=O)(=O)c1ccc([N+](=O)[O-])cc1,3%,-2%,10µM*,83%,?,-33%
O=C(c1ccc([N+](=O)[O-])cc1[N+](=O)[O-])N1CCc2ccccc21,1%,-3%,2.2µM*,-5%,?,-12%
Clc1ccc(-n2cccc2CN2CCOc3ccc(CN4CCOCC4)cc3C2)nc1,nt,nt,i,nt,-14%,nt
CC(NC(=O)c1ccco1)c1nnc2n1CCN(Cc1cccc(Cl)c1)CC2 (stereo not given),nt,nt,-1%,nt,10%,nt
CNC[C@H](CC1CCCCC1)NC[C@H](Cc1ccccc1)NCCC12CC3CC(CC(C3)C1)C2,-14%,-7%,?,47%,10µM*,88%
CCc1ccc(/C=C2\SC(=S)N(CCCC(=O)N3CCN(C)CC3)C2=O)cc1,nt,nt,?,?,28µM*,nt
O=C(COC(=O)/C=C/c1cccs1)Nc1nc(-c2cccc(Br)c2)cs1,-2%,0%,?,-18%,-14%,6.3µM*
CC(=O)Nc1cccc(NC(=O)CSc2ncc(-c3ccc(Cl)cc3)n2Cc2ccco2)c1,-2%,-11%,?,-5%,?,25%
COc1ccc(NC(=O)c2c(Nc3ccccc3)sc(C(=O)c3ccc(F)cc3)c2N)cc1,-6%,-10%,?,-15%,?,-45%
Cc1nnc(-c2ccccc2)c(=O)n1/N=C/c1c(O)ccc2ccccc12,-7%,3.2µM*,3.2µM*,-26%,?,-23%
COc1cc(OC)nc(-n2ncc(Br)c(Br)c2=O)n1,-5%,-57%,?,4%,11µM*,-22%
COc1cc(/C=C/C(C)=NNc2ccccc2)ccc1O,nt,nt,3.5µM*,0%,-21%,nt
O=C(Nc1ccc(N2CCCCC2)c(Cl)c1)c1cccnc1,?,-11%,13µM*,59%,2%,1%
O=C(CC[C@H]1O[C@@H](n2ccc(=O)[nH]c2=O)[C@H](O)[C@@H]1O)N1CCN(Cc2cccc3ccccc23)CC1,nt,nt,24%,5%,2%,nt
O=C(CSc1nnc(-c2ccc(S(=O)(=O)N3CCCC3)cc2)o1)NCC1CCCO1 (stereo not given),11%,0%,4µM*,-8%,4.5µM*,29%
Cc1c(C(=O)NC(C)(C)CO)sc2ncnc(NCCN(C)C)c12,nt,nt,-13%,nt,-4%,nt
COC(=O)c1nc(-c2ccc3c(n2)C(=O)C(N)=C(OC)C3=O)c(N)c(-c2ccc(OC)c(OC)c2O)c1C,3%,1%,-8%,59%,-5%,-11%
Cc1ccc(S(=O)(=O)c2c(C)nn(C(C)(C)C)c2OC(=O)c2ccc(Br)o2)cc1,6%,-16%,?,-5%,11µM*,2%
Cc1ccc(NC(=O)C2(S(=O)(=O)c3ccc(Cl)cc3)CC2)c(Br)c1,?,-3%,?,14%,-2%,-24%
O=c1ccc2c(o1)/C(=C/C=C(Cl)Cl)CCC2,10%,-10%,10µM*,3%,?,-6%
OCC[C@H]1C[C@@H](O)[C@H](O)[C@]2(CCCCO2)O1,-4%,7%,i,-2%,11%,-8%
COc1ccc(-c2nc3c(C(=O)NCCN(C)C)cccc3c3ccccc23)cc1,nt,nt,-14%,-11%,?,nt
CC(c1ccccc1)N(NC(=O)C(O)(c1ccccc1)c1ccccc1)C(=O)c1ccccc1 (stereo not given),?,13%,-15%,1%,-9%,-16%
CC(=O)Cn1cnc2c(sc3nc(C)cc(C)c32)c1=O,3%,-2%,-21%,-6%,9%,-24%
S=C(NCc1ccccn1)Nc1cccc(Cl)c1,-3%,30%,-16%,12%,-5%,-25%
O=c1cc(CO)oc(C(Nc2ccccn2)c2cccc(F)c2)c1O (stereo not given),?,1%,i,1%,-2%,40µM*
